Columns and labels:
Assay in all cases: DAPPL (digital affinity profiling via proximity ligation, sequencing); 10 mM Tris-HCl pH 7.5, 50 mM NaCl, 1 mM DTT, 4% glycerol, room temperature, 30 min; GST-TFs on glutathione beads, 16-mer random dsDNA library, 0.1% formaldehyde crosslink after washing; high values mean tight binding
FLI1 = target: T1, FLI1 (Homo sapiens, UniProt Q01543 1-452); settings: protein: recombinant; tags: N-terminal GST; dsDNA, one strand shown
T1 sequence: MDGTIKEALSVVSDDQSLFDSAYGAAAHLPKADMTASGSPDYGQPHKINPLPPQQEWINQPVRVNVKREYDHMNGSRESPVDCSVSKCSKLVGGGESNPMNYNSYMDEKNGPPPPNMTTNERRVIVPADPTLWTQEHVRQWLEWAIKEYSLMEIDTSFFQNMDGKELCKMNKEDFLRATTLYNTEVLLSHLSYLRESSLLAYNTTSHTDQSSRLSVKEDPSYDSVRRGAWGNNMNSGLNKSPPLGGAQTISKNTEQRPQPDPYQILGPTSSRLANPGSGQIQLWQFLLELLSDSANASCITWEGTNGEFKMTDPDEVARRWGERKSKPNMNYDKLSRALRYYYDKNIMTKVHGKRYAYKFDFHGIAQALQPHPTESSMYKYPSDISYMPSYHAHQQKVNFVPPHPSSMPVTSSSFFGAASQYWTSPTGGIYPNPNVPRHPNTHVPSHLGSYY
Procedure, shortened: (§1)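 Human transcription factors fused to GST were expressed in yeast, captured on glutathione beads, given DNA barcodes and pooled with a GST-only negative control. Pools were incubated with 200 nmole of a 16-mer random double-stranded DNA library in Tris/NaCl/DTT/glycerol buffer at room temperature for 30 min. They were then washed, crosslinked with 0.1% formaldehyde, proximity-ligated (BsaI/T4 ligase, 1 h, 37 °C), PCR-amplified and sequenced on an Illumina NextSeq500. Binding signal is each 6-mer's read frequency for a factor divided by its frequency for the GST control.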

ELK1 = target: T2, ELK1 (Homo sapiens, UniProt P19419 1-428); settings: protein: recombinant; tags: N-terminal GST; dsDNA, one strand shown
T2 sequence: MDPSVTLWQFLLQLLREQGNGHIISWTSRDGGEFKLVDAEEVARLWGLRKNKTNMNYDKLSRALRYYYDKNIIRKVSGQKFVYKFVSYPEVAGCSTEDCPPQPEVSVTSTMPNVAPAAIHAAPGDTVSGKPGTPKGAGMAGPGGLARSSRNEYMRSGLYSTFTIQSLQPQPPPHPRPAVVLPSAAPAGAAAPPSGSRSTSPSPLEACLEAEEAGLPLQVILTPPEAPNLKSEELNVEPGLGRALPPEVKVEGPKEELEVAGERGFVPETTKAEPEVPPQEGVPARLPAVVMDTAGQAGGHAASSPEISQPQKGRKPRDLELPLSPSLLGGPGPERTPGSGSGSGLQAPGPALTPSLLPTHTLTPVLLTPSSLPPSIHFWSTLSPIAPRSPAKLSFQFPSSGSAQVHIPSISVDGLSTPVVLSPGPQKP
Procedure, shortened: as §1

GABPA = target: T3, GABPA (Homo sapiens, UniProt Q06546 1-454); settings: protein: recombinant; tags: N-terminal GST; dsDNA, one strand shown
T3 sequence: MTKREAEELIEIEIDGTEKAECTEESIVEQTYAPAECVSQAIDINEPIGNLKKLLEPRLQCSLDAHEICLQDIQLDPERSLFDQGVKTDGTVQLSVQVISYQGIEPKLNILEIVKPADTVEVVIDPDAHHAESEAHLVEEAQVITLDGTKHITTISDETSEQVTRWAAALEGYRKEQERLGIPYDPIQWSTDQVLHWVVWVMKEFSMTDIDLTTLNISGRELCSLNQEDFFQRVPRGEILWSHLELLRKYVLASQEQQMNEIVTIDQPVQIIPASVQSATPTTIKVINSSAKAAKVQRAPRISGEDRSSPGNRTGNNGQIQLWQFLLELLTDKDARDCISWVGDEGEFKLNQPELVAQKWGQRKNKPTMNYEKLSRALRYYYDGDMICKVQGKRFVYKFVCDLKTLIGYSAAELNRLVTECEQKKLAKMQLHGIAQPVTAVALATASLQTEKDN
Procedure, shortened: as §1

ERG = target: T4, ERG (Homo sapiens, UniProt P11308 1-479); settings: protein: recombinant; tags: N-terminal GST; dsDNA, one strand shown
T4 sequence: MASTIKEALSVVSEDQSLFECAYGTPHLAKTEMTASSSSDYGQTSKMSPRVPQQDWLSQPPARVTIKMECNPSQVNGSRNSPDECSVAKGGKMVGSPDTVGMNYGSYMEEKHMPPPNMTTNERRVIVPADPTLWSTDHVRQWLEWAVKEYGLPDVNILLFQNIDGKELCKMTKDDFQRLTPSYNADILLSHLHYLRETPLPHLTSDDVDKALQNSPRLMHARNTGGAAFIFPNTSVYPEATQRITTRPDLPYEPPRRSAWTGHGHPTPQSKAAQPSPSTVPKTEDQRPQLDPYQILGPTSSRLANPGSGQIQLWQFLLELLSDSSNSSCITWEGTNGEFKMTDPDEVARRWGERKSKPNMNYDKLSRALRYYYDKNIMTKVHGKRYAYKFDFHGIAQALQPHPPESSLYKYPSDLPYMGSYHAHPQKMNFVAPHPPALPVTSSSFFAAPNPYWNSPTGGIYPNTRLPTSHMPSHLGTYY
Procedure, shortened: as §1

ELF1 = ELF1 (Homo sapiens, UniProt P32519 1-619); settings: protein: recombinant; tags: N-terminal GST; dsDNA, one strand shown
Chain of ELF1 (P32519 whole entry): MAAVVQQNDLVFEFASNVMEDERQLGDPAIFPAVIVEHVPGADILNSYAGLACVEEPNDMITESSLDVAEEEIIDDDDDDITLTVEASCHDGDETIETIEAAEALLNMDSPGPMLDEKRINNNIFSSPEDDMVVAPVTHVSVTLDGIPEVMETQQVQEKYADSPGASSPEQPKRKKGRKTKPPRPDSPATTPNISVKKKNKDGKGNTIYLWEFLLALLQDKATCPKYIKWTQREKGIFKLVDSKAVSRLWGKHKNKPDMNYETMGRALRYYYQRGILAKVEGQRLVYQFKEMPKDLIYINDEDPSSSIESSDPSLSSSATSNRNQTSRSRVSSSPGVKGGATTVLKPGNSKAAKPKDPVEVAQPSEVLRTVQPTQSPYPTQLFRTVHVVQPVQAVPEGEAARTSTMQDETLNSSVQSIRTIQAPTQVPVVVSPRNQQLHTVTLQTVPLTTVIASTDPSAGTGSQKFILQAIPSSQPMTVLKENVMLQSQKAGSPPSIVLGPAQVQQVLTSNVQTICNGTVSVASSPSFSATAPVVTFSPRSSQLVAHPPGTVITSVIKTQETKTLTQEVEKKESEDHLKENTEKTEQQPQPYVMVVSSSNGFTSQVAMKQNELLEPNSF
Procedure, shortened: as §1

EHF = target: T5, EHF (Homo sapiens, UniProt Q9NZC4 1-300); settings: protein: recombinant; tags: N-terminal GST; dsDNA, one strand shown
T5 sequence: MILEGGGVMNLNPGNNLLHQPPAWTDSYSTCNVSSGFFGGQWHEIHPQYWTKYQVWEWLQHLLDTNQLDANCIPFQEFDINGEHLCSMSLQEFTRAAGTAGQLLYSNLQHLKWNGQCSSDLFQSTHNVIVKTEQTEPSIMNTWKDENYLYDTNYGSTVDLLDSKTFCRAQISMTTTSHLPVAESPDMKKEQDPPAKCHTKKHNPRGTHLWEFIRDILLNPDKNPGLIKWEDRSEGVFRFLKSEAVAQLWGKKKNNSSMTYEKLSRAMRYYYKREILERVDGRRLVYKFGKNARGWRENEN
Procedure, shortened: as §1

SPI1 = SPI1 (Homo sapiens, UniProt P17947 1-270); settings: protein: recombinant; tags: N-terminal GST; dsDNA, one strand shown
Procedure, shortened: as §1

SPIB = SPIB (Homo sapiens, UniProt Q01892 1-262); settings: protein: recombinant; tags: N-terminal GST; dsDNA, one strand shown
Chain of SPIB (Q01892 whole entry): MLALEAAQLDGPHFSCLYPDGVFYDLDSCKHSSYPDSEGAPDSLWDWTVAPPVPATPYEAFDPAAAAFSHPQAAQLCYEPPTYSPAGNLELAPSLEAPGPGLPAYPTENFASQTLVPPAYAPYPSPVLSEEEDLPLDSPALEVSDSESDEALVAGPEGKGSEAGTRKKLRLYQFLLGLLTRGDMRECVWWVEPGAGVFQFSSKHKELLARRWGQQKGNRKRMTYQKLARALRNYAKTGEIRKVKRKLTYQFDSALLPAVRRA
Procedure, shortened: as §1

ELK3 = target: T6, ELK3 (Homo sapiens, UniProt P41970 1-407); settings: protein: recombinant; tags: N-terminal GST; dsDNA, one strand shown
T6 sequence: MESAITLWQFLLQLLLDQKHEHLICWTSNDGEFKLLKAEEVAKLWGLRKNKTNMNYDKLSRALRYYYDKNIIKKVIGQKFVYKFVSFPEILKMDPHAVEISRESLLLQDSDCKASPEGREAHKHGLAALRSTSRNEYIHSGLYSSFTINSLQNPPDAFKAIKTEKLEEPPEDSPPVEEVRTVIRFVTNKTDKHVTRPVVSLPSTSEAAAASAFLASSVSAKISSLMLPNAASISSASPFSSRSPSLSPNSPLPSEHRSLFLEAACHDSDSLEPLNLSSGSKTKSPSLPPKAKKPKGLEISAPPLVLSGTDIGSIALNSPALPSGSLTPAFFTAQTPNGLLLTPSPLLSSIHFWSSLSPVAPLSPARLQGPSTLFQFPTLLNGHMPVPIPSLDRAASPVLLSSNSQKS
Procedure, shortened: as §1

FEV = target: T7, FEV (Homo sapiens, UniProt Q99581 1-238); settings: protein: recombinant; tags: N-terminal GST; dsDNA, one strand shown
T7 sequence: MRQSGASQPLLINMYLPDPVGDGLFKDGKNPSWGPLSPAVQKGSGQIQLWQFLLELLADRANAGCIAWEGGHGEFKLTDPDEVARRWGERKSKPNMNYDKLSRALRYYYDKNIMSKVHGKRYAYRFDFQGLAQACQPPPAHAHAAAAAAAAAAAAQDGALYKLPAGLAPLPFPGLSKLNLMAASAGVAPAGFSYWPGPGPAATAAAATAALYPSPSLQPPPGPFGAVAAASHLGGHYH
Procedure, shortened: as §1

ETV5 = ETV5 (Homo sapiens, UniProt P41161 1-510); settings: protein: recombinant; tags: N-terminal GST; dsDNA, one strand shown
Chain of ETV5 (P41161 whole entry): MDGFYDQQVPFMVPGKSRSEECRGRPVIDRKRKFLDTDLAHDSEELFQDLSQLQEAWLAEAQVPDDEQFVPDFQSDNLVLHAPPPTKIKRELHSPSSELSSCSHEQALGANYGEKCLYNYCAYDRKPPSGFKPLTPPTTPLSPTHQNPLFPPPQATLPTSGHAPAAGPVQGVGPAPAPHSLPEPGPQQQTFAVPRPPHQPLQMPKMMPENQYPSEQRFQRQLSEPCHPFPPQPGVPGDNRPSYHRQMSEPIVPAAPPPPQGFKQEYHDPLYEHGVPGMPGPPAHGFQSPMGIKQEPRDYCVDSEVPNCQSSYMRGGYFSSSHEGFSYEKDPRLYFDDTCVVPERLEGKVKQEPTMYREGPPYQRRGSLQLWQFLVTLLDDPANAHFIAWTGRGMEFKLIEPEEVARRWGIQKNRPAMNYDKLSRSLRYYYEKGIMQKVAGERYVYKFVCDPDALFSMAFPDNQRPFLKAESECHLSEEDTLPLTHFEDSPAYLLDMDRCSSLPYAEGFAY
Procedure, shortened: as §1

HSF1 = HSF1 (Homo sapiens, UniProt Q00613 1-529); settings: protein: recombinant; tags: N-terminal GST; chain copies: 3; dsDNA, one strand shown
Chain of HSF1 (Q00613 whole entry): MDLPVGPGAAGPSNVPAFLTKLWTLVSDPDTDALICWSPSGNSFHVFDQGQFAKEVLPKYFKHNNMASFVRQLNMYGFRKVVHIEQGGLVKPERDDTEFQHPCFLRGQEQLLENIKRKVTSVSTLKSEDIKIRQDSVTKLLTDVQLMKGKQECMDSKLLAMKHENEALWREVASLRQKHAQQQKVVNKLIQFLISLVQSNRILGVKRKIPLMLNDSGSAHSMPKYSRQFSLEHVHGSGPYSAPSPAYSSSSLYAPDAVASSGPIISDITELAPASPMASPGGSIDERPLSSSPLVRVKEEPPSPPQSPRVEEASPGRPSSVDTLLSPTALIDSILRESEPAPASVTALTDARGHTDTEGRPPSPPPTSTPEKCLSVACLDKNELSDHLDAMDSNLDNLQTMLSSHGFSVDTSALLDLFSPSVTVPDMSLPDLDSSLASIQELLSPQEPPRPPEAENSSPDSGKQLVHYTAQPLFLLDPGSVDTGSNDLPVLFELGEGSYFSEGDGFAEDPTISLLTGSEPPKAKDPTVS
Procedure, shortened: as §1

SPIC = target: T8, SPIC (Homo sapiens, UniProt Q8N5J4 1-248); settings: protein: recombinant; tags: N-terminal GST; dsDNA, one strand shown
T8 sequence: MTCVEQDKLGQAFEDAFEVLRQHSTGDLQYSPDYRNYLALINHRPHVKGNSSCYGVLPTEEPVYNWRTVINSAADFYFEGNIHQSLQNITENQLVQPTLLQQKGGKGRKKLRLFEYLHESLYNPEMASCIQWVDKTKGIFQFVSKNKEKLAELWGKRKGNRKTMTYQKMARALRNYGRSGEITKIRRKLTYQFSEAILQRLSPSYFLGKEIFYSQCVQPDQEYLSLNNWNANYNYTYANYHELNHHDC
Procedure, shortened: as §1

ELF4 = ELF4 (Homo sapiens, UniProt Q99607 1-663); settings: protein: recombinant; tags: N-terminal GST; dsDNA, one strand shown
Chain of ELF4 (Q99607 whole entry): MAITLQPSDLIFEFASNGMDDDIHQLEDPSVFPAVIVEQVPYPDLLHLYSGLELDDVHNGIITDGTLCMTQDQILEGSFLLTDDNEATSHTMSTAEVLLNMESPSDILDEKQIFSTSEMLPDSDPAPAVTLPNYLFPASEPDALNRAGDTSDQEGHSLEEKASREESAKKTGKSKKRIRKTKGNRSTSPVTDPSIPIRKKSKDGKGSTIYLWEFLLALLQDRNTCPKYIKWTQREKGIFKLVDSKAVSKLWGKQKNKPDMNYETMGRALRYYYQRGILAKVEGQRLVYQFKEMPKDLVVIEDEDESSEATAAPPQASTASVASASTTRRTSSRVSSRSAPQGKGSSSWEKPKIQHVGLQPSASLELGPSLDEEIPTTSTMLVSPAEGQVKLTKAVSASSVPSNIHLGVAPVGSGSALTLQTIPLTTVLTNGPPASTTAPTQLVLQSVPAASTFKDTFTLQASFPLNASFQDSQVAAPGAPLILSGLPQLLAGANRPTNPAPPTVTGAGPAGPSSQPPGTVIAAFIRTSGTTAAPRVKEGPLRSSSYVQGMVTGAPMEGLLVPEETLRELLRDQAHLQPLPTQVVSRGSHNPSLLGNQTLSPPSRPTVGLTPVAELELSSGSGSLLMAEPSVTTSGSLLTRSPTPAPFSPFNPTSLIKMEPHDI
Procedure, shortened: as §1

ELK4 = target: T9, ELK4 (Homo sapiens, UniProt P28324-2 1-405); settings: protein: recombinant; tags: N-terminal GST; dsDNA, one strand shown
T9 sequence: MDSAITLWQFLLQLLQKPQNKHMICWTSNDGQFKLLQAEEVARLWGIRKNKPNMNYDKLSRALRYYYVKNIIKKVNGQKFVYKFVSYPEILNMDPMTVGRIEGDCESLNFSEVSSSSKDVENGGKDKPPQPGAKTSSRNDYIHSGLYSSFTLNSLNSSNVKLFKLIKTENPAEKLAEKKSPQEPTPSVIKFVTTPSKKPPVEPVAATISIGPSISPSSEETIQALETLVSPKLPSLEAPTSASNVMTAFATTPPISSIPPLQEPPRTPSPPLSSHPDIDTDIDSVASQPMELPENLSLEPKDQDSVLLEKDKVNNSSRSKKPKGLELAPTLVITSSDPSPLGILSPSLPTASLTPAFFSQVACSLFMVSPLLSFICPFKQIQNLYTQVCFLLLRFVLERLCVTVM
Procedure, shortened: as §1

ETV2 = target: T10, ETV2 (Homo sapiens, UniProt O00321 1-342); settings: protein: recombinant; tags: N-terminal GST; dsDNA, one strand shown
T10 sequence: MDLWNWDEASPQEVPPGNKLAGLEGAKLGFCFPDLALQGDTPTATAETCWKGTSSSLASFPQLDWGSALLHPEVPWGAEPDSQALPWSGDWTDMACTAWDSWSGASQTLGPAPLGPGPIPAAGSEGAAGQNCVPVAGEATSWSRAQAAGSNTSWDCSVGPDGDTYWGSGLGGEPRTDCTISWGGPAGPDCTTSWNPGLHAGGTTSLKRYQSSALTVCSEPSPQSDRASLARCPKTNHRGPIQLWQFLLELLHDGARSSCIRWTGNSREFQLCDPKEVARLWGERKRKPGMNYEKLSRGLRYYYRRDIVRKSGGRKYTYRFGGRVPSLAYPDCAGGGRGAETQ
Procedure, shortened: as §1

ELF3 = target: T11, ELF3 (Homo sapiens, UniProt P78545 1-371); settings: protein: recombinant; tags: N-terminal GST; dsDNA, one strand shown
T11 sequence: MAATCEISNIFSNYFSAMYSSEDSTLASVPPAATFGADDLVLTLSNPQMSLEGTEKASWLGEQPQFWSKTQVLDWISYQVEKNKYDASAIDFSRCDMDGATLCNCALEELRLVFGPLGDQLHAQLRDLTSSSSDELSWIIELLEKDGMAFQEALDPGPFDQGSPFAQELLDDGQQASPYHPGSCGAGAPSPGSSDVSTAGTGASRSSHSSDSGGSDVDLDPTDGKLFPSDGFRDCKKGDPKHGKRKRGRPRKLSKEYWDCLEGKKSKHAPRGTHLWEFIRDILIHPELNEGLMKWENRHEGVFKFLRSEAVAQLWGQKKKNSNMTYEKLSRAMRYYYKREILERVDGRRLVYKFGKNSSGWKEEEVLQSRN
Procedure, shortened: as §1

CRX = CRX (Homo sapiens, UniProt O43186 1-299); settings: protein: recombinant; tags: N-terminal GST; dsDNA, one strand shown
Chain of CRX (O43186 whole entry): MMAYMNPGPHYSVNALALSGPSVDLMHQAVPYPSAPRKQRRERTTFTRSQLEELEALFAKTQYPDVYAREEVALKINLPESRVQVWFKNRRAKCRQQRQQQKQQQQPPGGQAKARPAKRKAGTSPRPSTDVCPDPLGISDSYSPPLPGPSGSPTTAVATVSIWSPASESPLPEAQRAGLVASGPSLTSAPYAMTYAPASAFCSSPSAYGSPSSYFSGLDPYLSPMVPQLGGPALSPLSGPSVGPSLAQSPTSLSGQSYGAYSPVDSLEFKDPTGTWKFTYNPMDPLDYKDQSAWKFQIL
Procedure, shortened: as §1

ETV1 = ETV1 (Homo sapiens, UniProt P50549 1-477); settings: protein: recombinant; tags: N-terminal GST; dsDNA, one strand shown
Chain of ETV1 (P50549 whole entry): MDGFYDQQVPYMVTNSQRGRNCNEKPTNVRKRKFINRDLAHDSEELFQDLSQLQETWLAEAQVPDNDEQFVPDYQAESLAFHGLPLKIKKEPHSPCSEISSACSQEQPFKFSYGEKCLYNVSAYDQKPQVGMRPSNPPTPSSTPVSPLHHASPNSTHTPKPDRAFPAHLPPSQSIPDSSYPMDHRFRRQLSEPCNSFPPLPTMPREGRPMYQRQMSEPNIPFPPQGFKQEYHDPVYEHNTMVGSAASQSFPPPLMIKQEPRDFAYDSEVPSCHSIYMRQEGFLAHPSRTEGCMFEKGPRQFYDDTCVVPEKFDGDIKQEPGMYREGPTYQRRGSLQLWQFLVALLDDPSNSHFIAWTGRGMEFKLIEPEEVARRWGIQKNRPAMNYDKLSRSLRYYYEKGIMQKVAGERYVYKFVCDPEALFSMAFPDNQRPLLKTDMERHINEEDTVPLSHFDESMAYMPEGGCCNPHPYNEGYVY
Procedure, shortened: as §1

## CCCATT
FLI1
  binding signal: 1.36 fold enrichment (6-mer frequency, TF over GST control)
ELK1
  binding signal: 1.25 fold enrichment (6-mer frequency, TF over GST control)
GABPA
  binding signal: 1.46 fold enrichment (6-mer frequency, TF over GST control)
ERG
  binding signal: 1.41 fold enrichment (6-mer frequency, TF over GST control)
ELF1
  binding signal: 1.39 fold enrichment (6-mer frequency, TF over GST control)
EHF
  binding signal: 1.24 fold enrichment (6-mer frequency, TF over GST control)
SPI1
  binding signal: 1.47 fold enrichment (6-mer frequency, TF over GST control)
SPIB
  binding signal: 1.27 fold enrichment (6-mer frequency, TF over GST control)
ELK3
  binding signal: 1.41 fold enrichment (6-mer frequency, TF over GST control)
FEV
  binding signal: 1.28 fold enrichment (6-mer frequency, TF over GST control)
ETV5
  binding signal: 1.38 fold enrichment (6-mer frequency, TF over GST control)
HSF1
  binding signal: 1.15 fold enrichment (6-mer frequency, TF over GST control)
SPIC
  binding signal: 1.43 fold enrichment (6-mer frequency, TF over GST control)
ELF4
  binding signal: 1.23 fold enrichment (6-mer frequency, TF over GST control)
ELK4
  binding signal: 1.26 fold enrichment (6-mer frequency, TF over GST control)
ETV2
  binding signal: 1.56 fold enrichment (6-mer frequency, TF over GST control)
ELF3
  binding signal: 1.22 fold enrichment (6-mer frequency, TF over GST control)
CRX
  binding signal: 1.19 fold enrichment (6-mer frequency, TF over GST control)
ETV1
  binding signal: 1.25 fold enrichment (6-mer frequency, TF over GST control)
